Source: PubChem
D3 antag = antagonists of human D3 dopamine receptor; P35462; D3R cells, DiscoveRx beta-arrestin luminescence, antagonist mode; active compounds read low; max response, negative = inhibition, %; 360,000 tested, 2.5% active; in the data active = max response below about -50%; inconclusive = no clear call, values can overlap the other calls; note: % is set by controls: 0 for no effect and ±100 for the full control effect
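Cells plated overnight at 1500 cells/well, then exposed to library compounds with dopamine controls for 90 minutes at 37 degrees C. DiscoveRx reagent added for 30–60 minutes at room temperature; luminescence read, quantitative HTS format.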
ClpP mod = qHTS Assay for Activators of ClpP. purified B. subtilis ClpP, FRET peptide cleavage, 20 min. Potency, µM (highest dose often 57.5 µM), without a hit: top-dose activity change, negative = active. ATP-dependent Clp protease proteolytic subunit (Bacillus subtilis (strain 168)), P80244. AID 651965, 2013. 340,000 tested, 1.9% active; active = well fitted falling curve with a large enough effect; inconclusive = small, poorly fitted or top-dose-only effect; inactive = no such curve, though single readings can be large or run the other way; note: potency is the fitted concentration of half-maximal effect; the source files actives as falling curves though it sought activators and does not explain the sign; nearly all actives have a fitted effect of over 65% in size
Target sequence (P80244 whole entry, looked up): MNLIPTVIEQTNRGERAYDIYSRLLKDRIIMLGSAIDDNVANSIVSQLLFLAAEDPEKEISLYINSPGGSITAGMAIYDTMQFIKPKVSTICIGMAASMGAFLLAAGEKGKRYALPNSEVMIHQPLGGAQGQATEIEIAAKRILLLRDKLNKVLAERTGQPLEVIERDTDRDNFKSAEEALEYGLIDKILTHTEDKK
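ClpP 10 microg/mL final, pH 8 Tris/KCl buffer with BSA, glycerol, Tween-20; compound pinned in; FRET-FV substrate; RT 20 min; Ex320/Em430; ΔFRET vs ADEP 5.8 microM, DMSO, no enzyme.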
DT40 TDP1 no CPT = qHTS for Inhibitors of human tyrosyl-DNA phosphodiesterase 1 (TDP1): qHTS in cells in absence of CPT. DT40 Tdp1-/- hTDP1 cells, no CPT, ATP luminescence, 48 h. Potency, µM (doses to about 46.2 µM), for inactives: top-dose activity change, negative = growth inhibition, hits mostly inhibitors. 420,000 tested, 15% active. AID 686978, 2013; note: potency is the fitted concentration of half-maximal effect; % is set by controls: 0 for no effect and ±100 for the full control effect; nearly all actives have a fitted effect of over 55% in size
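A cellular qHTS used chicken DT40 cells lacking endogenous Tdp1 but carrying stably transfected human TDP1. Compounds were applied without camptothecin, and cell growth kinetics were judged by ATP-dependent luminescence after ≥48 hr.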
D3 ag = activates the human D3 dopamine receptor; P35462; 410,000 tested, 0.58% active; max activation, %; AID 652048; D3R DiscoveRx beta-arrestin cells, luminescence, 90 min; in the data active = max activation above about 30%; note: 0% is about no effect
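Agonist mode: compounds and dopamine controls were applied to plated cells for 90 min at 37 degrees C after an overnight attachment at 1500 cells/well. Luminescent read-out followed 30 - 60 minutes at room temperature with DiscoveRx detection reagent.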
IL-1B inflam inh = inflammasome signaling inhibition, IL-1 beta readout | THP-1 LPS/ATP IL-1B secretion, AlphaLISA, 16 h; active compounds read low | activity change, % at 57.5 µM | 360,000 tested, 4.7% active | AID 743279; in the data active = activity change below about -50%; inconclusive = mostly about -30% to -49%; note: % is set by controls: 0 for no effect and ±100 for the full control effect
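Secreted IL-1B measured by AlphaLISA bead assay after 16 h compound exposure of THP-1 cells; compounds (final up to 57.5 uM) added 1 h before LPS (250 ng/mL) and ATP (1.25 mM) stimulation; lower signal means less secretion.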
DT40 TDP1 CPT = DT40-hTDP1 cell growth loss with CPT; chicken DT40 Tdp1-/-;hTDP1 cells + 20 nM CPT, ATP luminescence, 48 h; Potency, µM (titrated, usually from 46.2 µM), for the others: at the top dose activity change, negative = growth inhibition, hits mostly inhibitors; 420,000 tested, 12% active; note: potency is the fitted concentration of half-maximal effect; % is set by controls: 0 for no effect and ±100 for the full control effect; nearly all actives have a fitted effect of over 55% in size
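Chicken DT40 Tdp1-/- cells complemented with human TDP1, 400 cells/well, exposed to compounds plus 20 nM camptothecin for at least 48 h at 37 C; viability read as ATP content by CellTiter-Glo luminescence.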
An asterisk follows results filed as active. The list is not random: actives were taken first. Their share in the collection is about 21%. Unless noted, calls come from the whole dose curve; as a rule, active = well fitted inhibition curve with a large enough effect; inconclusive = small, poorly fitted or top-dose-only effect; inactive = flat fitted curve, though single readings scatter.

Results for Cc1cc(C)n(CCc2nc3c4ccccc4nc(SCc4ccc(Cl)cc4)n3n2)n1 ?
ClpP mod: -3%; DT40 TDP1 no CPT: 4%; D3 ag: 6; DT40 TDP1 CPT: 7%

How did COc1ccc(Nc2c(-c3ccc(C)o3)nc3ccc(Cl)cn23)cc1 do in these assays?
ClpP mod: -1%; DT40 TDP1 no CPT: 18µM*; D3 ag: 8; DT40 TDP1 CPT: 7.3µM*

What do the screens show for `CC(C)Cn1c2ccccc2c2cc(C(=O)O)ccc21`?
D3 antag: -12; ClpP mod: -23%; DT40 TDP1 no CPT: inconclusive; D3 ag: -13; IL-1B inflam inh: 22; DT40 TDP1 CPT: -2%

What do the screens show for `CC(NS(=O)(=O)c1ccc(N)cc1)C1CC2CCC1C2` (centres undefined)?
D3 antag: 0; DT40 TDP1 no CPT: inconclusive; D3 ag: -5; IL-1B inflam inh: inconclusive; DT40 TDP1 CPT: -10%

How did COc1ccc(CCN2C(=O)CN(Cc3ccccc3)CC2=O)cc1OC do in these assays?
D3 antag: 10; ClpP mod: -1%; DT40 TDP1 no CPT: -2%; D3 ag: 2; IL-1B inflam inh: -9; DT40 TDP1 CPT: 4%

How did CCc1nnc(NC(=O)CCC(=O)N2CCN(Cc3ccccc3)CC2)s1 do in these assays?
D3 antag: 9; ClpP mod: -1%; DT40 TDP1 no CPT: -20%; D3 ag: -3; IL-1B inflam inh: 23; DT40 TDP1 CPT: -13%

How did CCN(C(=O)c1ccc2c(Cl)c3c(nc2c1)CCC3)c1ccc(C)c(C)c1 do in these assays?
D3 antag: 2; ClpP mod: 1%; DT40 TDP1 no CPT: 21µM*; D3 ag: 3; IL-1B inflam inh: -81*; DT40 TDP1 CPT: 21µM*

Results for Oc1cc2c(c(Cl)c1O)CCNC[C@H]2c1ccccc1 ?
DT40 TDP1 no CPT: 17µM*; DT40 TDP1 CPT: 12µM*

How did CN(C)c1cc(C(F)(F)F)nc(-c2ccccn2)n1 do in these assays?
D3 antag: -14; ClpP mod: -12%; DT40 TDP1 no CPT: -18%; D3 ag: -2; IL-1B inflam inh: -4; DT40 TDP1 CPT: -16%

How did CCc1cccc(-n2c(=O)c3cccnc3n2CC(=O)NCc2ccc(C)cc2)c1 do in these assays?
ClpP mod: 4%; DT40 TDP1 no CPT: inconclusive; D3 ag: 7; DT40 TDP1 CPT: inconclusive

Results for Cc1ccc(-c2ccccc2NC(=O)CS(=O)CC(=O)Nc2ccc(C)c(Cl)c2)o1 (centres undefined) ?
D3 antag: -5; ClpP mod: 0%; DT40 TDP1 no CPT: inconclusive; D3 ag: -6; IL-1B inflam inh: -77*; DT40 TDP1 CPT: inconclusive

How did CCC(c1nnnn1-c1ccc2c(c1)OCCO2)N1CCN(c2ccc(OC)cc2)CC1 (centres undefined) do in these assays?
D3 antag: 4; ClpP mod: -5%; DT40 TDP1 no CPT: inconclusive; D3 ag: -9; IL-1B inflam inh: -7; DT40 TDP1 CPT: 21µM*

How did COc1ccc(NC(=O)c2ccc(-c3c(C)noc3C)c3ccoc23)cc1 do in these assays?
D3 antag: 14; ClpP mod: -2%; DT40 TDP1 no CPT: inconclusive; D3 ag: 0; IL-1B inflam inh: 0; DT40 TDP1 CPT: inconclusive

How did COc1ccc2cc(Br)ccc2c1CC(=O)NC1CC(C)(C)NC(C)(C)C1 do in these assays?
D3 antag: 0; ClpP mod: -1%; DT40 TDP1 no CPT: 23µM*; D3 ag: 0; IL-1B inflam inh: -66*; DT40 TDP1 CPT: inconclusive
